Laboratory results from the supplement of paper PMC9694430.
Several values for one entry are separate records, joined by “and”; a condition that tells them apart may be missing. Identical values can stand only once.

Assays:
Experiment in all cases: thermal shift delta Tm vs DMSO control; higher = stronger stabilization (binding)
Conditions in all cases: 12.5 µM; protein concentration 2 µM
LOC_OS04G57630-cb004 = test system: LOC_OS04G57630-cb004
Outline: (§1)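 Rice kinase domain constructs were expressed in E. coli, purified, and tested by differential scanning fluorimetry with compound added in DMSO. Each well of a 96-well plate held 19.5 μl of 2 μM kinase in 100 mM potassium phosphate pH 7.5, 150 mM NaCl, 10% glycerol and 5 × SYPRO Orange, and fluorescence was read from 25°C to 95°C at 0.05°C/s. The melting temperature shift is the mean of triplicates, taken against protein with DMSO alone after Boltzmann fitting.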

LOC_OS05G07850-cb002 = test system: LOC_OS05G07850-cb002
Outline: as §1

LOC_OS05G16824-cb004 = test system: LOC_OS05G16824-cb004
Outline: as §1

LOC_OS05G28520-cb001 = test system: LOC_OS05G28520-cb001
Outline: as §1

LOC_OS05G30820-cb001 = test system: LOC_OS05G30820-cb001
Outline: as §1

LOC_OS05G43570-cb004 = test system: LOC_OS05G43570-cb004
Outline: as §1

LOC_OS06G16330-cb003 = test system: LOC_OS06G16330-cb003
LOC_OS06G16330-cb003, sequence (as listed by the source): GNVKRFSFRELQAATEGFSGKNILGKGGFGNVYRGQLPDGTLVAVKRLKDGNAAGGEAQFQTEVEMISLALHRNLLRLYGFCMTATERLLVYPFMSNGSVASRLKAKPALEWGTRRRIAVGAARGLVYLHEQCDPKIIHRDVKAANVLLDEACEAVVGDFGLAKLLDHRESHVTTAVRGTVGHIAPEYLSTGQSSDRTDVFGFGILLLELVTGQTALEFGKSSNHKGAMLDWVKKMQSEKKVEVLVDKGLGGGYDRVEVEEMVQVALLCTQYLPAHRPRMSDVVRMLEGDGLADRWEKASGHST
Outline: as §1

LOC_OS06G22820-cb001 = test system: T1, LOC_OS06G22820-cb001
T1 sequence (whole entry): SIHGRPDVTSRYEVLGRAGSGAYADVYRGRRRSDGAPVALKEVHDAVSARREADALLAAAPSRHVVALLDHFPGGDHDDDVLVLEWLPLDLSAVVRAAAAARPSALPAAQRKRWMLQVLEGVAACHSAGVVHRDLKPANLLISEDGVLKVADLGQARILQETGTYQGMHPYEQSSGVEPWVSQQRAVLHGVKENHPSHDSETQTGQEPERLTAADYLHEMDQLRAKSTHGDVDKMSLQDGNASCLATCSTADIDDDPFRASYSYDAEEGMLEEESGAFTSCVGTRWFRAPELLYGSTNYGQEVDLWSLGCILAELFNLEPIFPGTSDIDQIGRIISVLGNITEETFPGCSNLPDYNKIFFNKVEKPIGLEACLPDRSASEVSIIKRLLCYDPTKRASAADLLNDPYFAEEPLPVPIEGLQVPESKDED
Outline: as §1

LOC_OS07G06570-cb004 = test system: LOC_OS07G06570-cb004
Outline: as §1

LOC_OS07G07230-cb001 = test system: LOC_OS07G07230-cb001
Outline: as §1

| Structure (SMILES) | thermal shift delta Tm (LOC_OS04G57630-cb004) | thermal shift delta Tm (LOC_OS05G07850-cb002) | thermal shift delta Tm (LOC_OS05G16824-cb004) | thermal shift delta Tm (LOC_OS05G28520-cb001) | thermal shift delta Tm (LOC_OS05G30820-cb001) | thermal shift delta Tm (LOC_OS05G43570-cb004) | thermal shift delta Tm (LOC_OS06G16330-cb003) | thermal shift delta Tm (LOC_OS06G22820-cb001) | thermal shift delta Tm (LOC_OS07G06570-cb004) | thermal shift delta Tm (LOC_OS07G07230-cb001) |
| --- | --- | --- | --- | --- | --- | --- | --- | --- | --- | --- |
| CC1(C)OC(=O)C=C[C@]2(C)[C@H]3CC[C@@]4(C)[C@H](c5ccoc5)OC(=O)[C@H]5O[C@]54[C@]3(C)C(=O)C[C@@H]12 [Obacunone] | -0.08 °C | -0.17 °C | 0.73 °C | 0.17 °C | 0.18 °C | 0.33 °C | -0.35 °C | 0.3 °C | 1.76 °C | 0.44 °C |
| CC(C)(C)c1nc(-c2ccc(NC(=O)Nc3cccc(C(F)(F)F)c3)c3ccccc23)c2c(N)nccn12 [kira6] | 1.93 °C | 6.62 °C | 9.24 °C | 0.74 °C | 0.66 °C | 3.12 °C | 4.28 °C | 0.73 °C | 0.73 °C | 0.14 °C |
| O=C(Nc1cccnc1)c1cc(-c2ccnc(F)c2)ccc1OCc1ccccc1 | 0.47 °C | 4.72 °C | 1.19 °C | 0.34 °C | 0.36 °C | -0.18 °C | -0.02 °C | 0.4 °C | 0.99 °C | 0.03 °C |
| CCN(CC)CCCC(C)Nc1ccnc2cc(Cl)ccc12 (stereo not given) [Chloroquine Phosphate] | 0.53 °C | 0.78 °C | -0.51 °C | 0.02 °C | 0.51 °C | 0.55 °C | -3.04 °C | 0.22 °C | 0.72 °C | 0.52 °C |
| C=CC(=O)Nc1ccc2ncnc(Nc3cccc(Br)c3)c2c1 | 0.39 °C | 0.86 °C | -2.41 °C | -0.05 °C | 0.56 °C | 0.31 °C | -0.95 °C | 0.64 °C | 0.91 °C | 0.32 °C |
| Cc1cc(Nc2cc(N3CCN(C)CC3)nc(Sc3ccc(NC(=O)C4CC4)cc3)n2)n[nH]1 [Tozasertib (VX-680, MK-0457)] | 5.53 °C | 8.32 °C | 15.4 °C | 2.06 °C | 0.66 °C | 0.98 °C | 5.98 °C | 0.83 °C | 0.91 °C | 0.6 °C |
| CC[C@@H](N)CNc1ccnc(-c2cc(-c3cnn(C)c3)ccc2O)n1 | 1.21 °C | 8.12 °C | 8.38 °C | -0.2 °C | 0.07 °C | 0.12 °C | 4.5 °C | 0.55 °C | 0.8 °C | 0.48 °C |
| COCCNCc1ccc(-c2cc3nccc(Oc4ccc(NC(=O)C5(C(=O)Nc6ccc(F)cc6)CC5)cc4F)c3s2)nc1 [Sitravatinib (MGCD516)] | 7.89 °C | 14.5 °C | 10.7 °C | 7.64 °C | 0.29 °C | 0.73 °C | 9.07 °C | 0.6 °C | 0.67 °C | -0.46 °C |
| Cc1cnc(-c2cnc(NCCNc3ccc(C#N)cn3)nc2-c2ccc(Cl)cc2Cl)[nH]1 | -0.09 °C and 0.72 °C | 4.65 °C and 4.93 °C | 1.04 °C and 0.06 °C | 0.2 °C and 0.82 °C | 0.54 °C and 0.26 °C | 0.69 °C and 1.04 °C | -0.09 °C and -0.17 °C | 0.67 °C and 1.04 °C | 0.67 °C and 1.49 °C | 0.25 °C and -0.23 °C |
| CC(C)(C)Cn1c(N)nc2ccc(-c3[nH]c(C(C)(C)C)nc3-c3ccc(F)cc3)nc21 | -1.17 °C | 1.45 °C | -0.61 °C | 0.04 °C | 0.34 °C | 0.33 °C | 0.24 °C | 0.34 °C | 0.31 °C | 0.21 °C |
| Cc1cn(-c2cc(NC(=O)c3ccc(C)c(Nc4nccc(-c5cccnc5)n4)c3)cc(C(F)(F)F)c2)cn1 [Nilotinib (AMN-107)] | -0.2 °C | -0.28 °C | -8.56 °C | 0.53 °C | 0.44 °C | 0.26 °C | -0.09 °C | 0.72 °C | 0.96 °C | 0.47 °C |
| O=C(NCCO)c1cccc(-c2cc(Nc3ccc(OC(F)(F)F)cc3)ncn2)c1 | -0.03 °C | 1.54 °C | 0.97 °C | -0.03 °C | 0.29 °C | 0.15 °C | 1.76 °C | 0.84 °C | 0.21 °C | -0.33 °C |
| C=CC(=O)Nc1ccc(CN2C(=O)N(c3cc(OC)cc(OC)c3)Cc3cnc(Nc4ccc(N5CCN(C)CC5)cc4)nc32)cc1 | 7.31 °C | 0.75 °C | 1.16 °C | 1.83 °C | 0.78 °C | 0.66 °C | 2.37 °C | 0.84 °C | 2.63 °C | 1.29 °C |
| O=C1NC(=O)[C@@H](c2cn3c4c(cccc24)CCC3)[C@@H]1c1c[nH]c2ccccc12 [Tivantinib (ARQ 197)] | 0.47 °C | 0.25 °C | -2.47 °C | 0.49 °C | 0.62 °C | 0.57 °C | 0.29 °C | 0.65 °C | 0.51 °C | 0.56 °C |
| O=C1Nc2ccc(I)cc2/C1=C/c1cc(Br)c(O)c(Br)c1 | -0.66 °C | 7.59 °C | -3.03 °C | 2.07 °C | 1.54 °C | 0.73 °C | 1.63 °C | 0.94 °C | 1.22 °C | 1.47 °C |
| Nc1nc(N)c(N=O)c(OCC2CCCCC2)n1 | 0.27 °C | 8.06 °C | 1.8 °C | 0.61 °C | 0.8 °C | 0.23 °C | 2.17 °C | 0.95 °C | 1.43 °C | -0.02 °C |
| CCS(=O)(=O)N1CCN(c2ccc(Nc3ncc(C(N)=O)c(NC4CC4)n3)cc2)CC1 | 1.82 °C | 9.2 °C | 11.7 °C | 0.7 °C | 3.56 °C | 2.04 °C | 5.15 °C | 0.57 °C | 1.36 °C | 1.17 °C |
| COc1ccc(CC(=O)Nc2nc3c(s2)CCc2ccccc2-3)cc1OC | 0.43 °C | 1.41 °C | 2.09 °C | 0.12 °C | 0.13 °C | 0.04 °C | -0.23 °C | 0.35 °C | 1.1 °C | 0.06 °C |
| CCn1nc(C2CCN(C(=O)CCO)CC2)nc1-c1cnc(N)c(-c2nnc(C(C)(C)C)o2)n1 | 0.47 °C | 8.76 °C | 1.95 °C | 0.66 °C | 0.58 °C | 0.43 °C | 5.59 °C | 0.93 °C | 0.86 °C | 0.4 °C |
